Source: PubChem BioAssay (NCI)
The panel holds about 83,000 compounds, 20% with a hit somewhere; the sample as a whole holds those more often.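 Growth was measured after 48 h exposure to one concentration of compound in 96-well plates. Values under 10 count as active.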 Active and inactive are the calls of the source.

System: NCI/ADR-RES ovarian
Assay: NCI-60 one-dose screen, 48 h (100 = growth as untreated, 0 = no growth, -100 = all killed)
Settings: 10 µM
Protocol: Growth inhibition of the NCI/ADR-RES human […] tumor cell line is measured as a screen for anti-cancer activity. Cells are grown in 96 well plates and exposed to the test compound for 48 hours. Compounds are tested at a single concentration, which is 10^-5 M for most compounds. The reported endpoint is percent growth (GI% or GIPRCNT), where numbers from 0 - 100% represent growth inhibition, and numbers from -100% - 0 represent cell death. For example, a value of 40 represents 60% growth inhibition. A value of 0 means no net growth occurred over the course of the experiment. A value of -40 indicates 40% of cells at the beginning of the experiment died by the end of the experiment. A value of -100 means all cells are dead at the end of the experiment.
NCI-60 Human Tumor Cell Lines Screen was performed using the standard one-dose NCI protocol, which is described in more detail at https://dtp.cancer.gov/discovery_development/nci-60/default.htm.
Compounds with GIPRCNT values below 10 were considered active. Activity score was based on GIPRCNT using the following formula: […]
Score is 0 for GIPRCNT values of 100 or above, 50 for GIPRCNT values of 0, and 100 for GIPRCNT values of -100.

SMILES | growth
Nc1ncc(-c2cnn(C3CCNCC3)c2)cc1-c1nc2ccccc2o1 | 42.8% (inactive)
CCOC(=O)c1cc(C(=O)c2cc(OC)cc(OC)c2)n2nc(C)ccc12 | 19.5% (inactive)
COc1cc(C(=O)n2nc(-c3cc(OC)c(OC)c(OC)c3)nc2N)cc(OC)c1OC | 99.2% (inactive)
O=C1CC(=O)N(C(=O)c2nn(-c3ccc(Cl)cc3)cc2O)N1 | 33.6% (inactive)
C=C(NC(=O)C(=C)NC(=O)c1csc(C2=NC3c4csc(n4)C4NC(=O)c5csc(n5)C(C(C)(O)C(C)O)NC(=O)C5CSC(=N5)C(=CC)NC(=O)C(C(C)O)NC(=O)c5csc(n5)C3(CC2)NC(=O)C(C)NC(=O)C(=C)NC(=O)C(C)NC(=O)C(C(C)CC)NC2C=Cc3c(C(C)O)cc(nc3C2O)C(=O)OC4C)n1)C(N)=O (stereo not given) | 86.3% (inactive)
C=CCN(CC=C)C(=O)[C@H](CC)[C@@H]1CC[C@@H](C)[C@@H]([C@H](C)[C@@H](O)[C@@H](C)C(=O)[C@H](CC)C2O[C@]3(C=CC(=O)[C@]4(CC[C@@](C)([C@H]5CC[C@](O)(CC)[C@H](C)O5)O4)O3)[C@H](C)C[C@@H]2C)O1 (stereo not given in full) | 16.8% (inactive)
C=CCSC(CC)(CC)C(=O)NC | 107% (inactive)
O=C1c2ccccc2C(=O)N1CCCCNc1ccccc1 | 103% (inactive)
COc1ccc(/C=C/c2nnc(/C=C/c3ccc(OC)c(OC)c3)o2)cc1OC | 13.6% (inactive)
COc1ccc2nc(-c3ccc(Cl)cc3)cc(-c3nnc(SC/C(=N\O)c4ccccc4)n3-c3ccccc3)c2c1 | 88.2% (inactive)
CN(C)CCCOc1cccc(NC2=C(Cl)C(=O)C(Nc3cccc(OCCCN(C)C)c3)=C(Cl)C2=O)c1 | 74.7% (inactive)
Cc1c2cnccc2c(C)c2c1c1cc(O)ccc1n2C(C)C | 1.26% (active)
CNC(=O)c1cn2c3c(c(N4CCN(C)CC4)c(F)cc3c1=O)OC[C@@H]2C | 102% (inactive)
O=C(CSc1nccc(Nc2cccc3ccccc23)n1)c1ccc(Cl)cc1 | 93.7% (inactive)
Cc1ccc(C2=NN(c3ccc(S(C)(=O)=O)cc3)C(=O)CC2)cc1 | 6.72% (active)
NC1=NC(c2ccc(Cl)cc2)C2=C(N1)/C(=C/c1ccc(Cl)cc1)CCC2 (stereo not given) | 92.9% (inactive)
CCn1c(SCCc2ccccc2)nnc1-c1nn(-c2ccc(Cl)cc2Cl)c(-c2ccc(Cl)cc2)c1C | 72.6% (inactive)
CC[C@@H](C(=O)[C@H](C)[C@H](O)[C@@H](C)[C@H]1O[C@H]([C@@H](CC)C(=O)O)CC[C@H]1C)C1O[C@]2(C=C[C@@H](O)[C@]3(CC[C@@](C)([C@H]4CC[C@](O)(CC)[C@H](C)O4)O3)O2)[C@H](C)C[C@@H]1C (stereo not given in full) | 44% (inactive)
O=C(/C=C/C=C/c1c(C2CC2)nc2ccccc2c1-c1ccc(F)cc1)c1cccs1 | 22.9% (inactive)
O=[N+]([O-])c1cc(Cl)cc(Cl)c1O | 97.6% (inactive)

SMILES | growth
CCn1cc(C(=O)O)c(=O)c2cc(F)c(N3CCNCC3)cc21 | 110% (inactive)
COc1cccc(CNc2cccc3cn[nH]c23)c1O | 105% (inactive)
COC(=O)C1OC1c1cc([N+](=O)[O-])ccc1OC (stereo not given) | 101% (inactive)
CCCCC(CC)CN=C(N)NC(N)=NCCCCCCN=C(N)NC(N)=NCC(CC)CCCC (stereo not given) | 46.7% (inactive)
Cc1c2cnccc2c(C)c2c1oc1ccccc12 | 73.7% (inactive)
Cc1ccc(N=Nc2ccccc2)cc1 | 102% (inactive)
NC(N)=N/N=C(\N=Nc1ccccc1)c1ccc(Cl)cc1 | 8.53% (active)
CC[C@@H](C(=O)[C@@H](C)[C@@H](O)[C@H](C)[C@@H]1O[C@@H]([C@@H](CC)C(=O)N(CC)CC)CC[C@@H]1C)C1O[C@]2(C=CC(=O)[C@]3(CC[C@@](C)([C@H]4CC[C@](O)(CC)[C@H](C)O4)O3)O2)[C@H](C)C[C@@H]1C (stereo not given in full) | 10.5% (inactive)
OCC1OC2C(NC(=S)N2c2ccccc2)C(O)C1O (stereo not given) | 105% (inactive)
CCCCCCCCCCCC[n+]1c(C)cc(N)c2ccccc21 | 53.3% (inactive)
Cc1cc(Br)nnc1Br | 120% (inactive)
CCCCCOC(=O)Nc1nc(=O)n(C2O[C@H](C)[C@@H](O)[C@H]2O)cc1F (stereo not given in full) | 96.4% (inactive)
O=C1CC(SC(=S)C2CCCC2=O)C(=O)N1 (stereo not given) | 104% (inactive)
NS(=O)(=O)Oc1ccc(-c2ccc3sccc3c2)cc1 | 95.3% (inactive)
COc1cc(-c2nn(-c3cccc(NC(=O)NCCNC(=O)c4cccc(C(F)(F)F)c4)c3)cc2-c2ccncc2)ccc1Cl | 80.3% (inactive)
O=C1c2ccccc2-c2c1c1cccnc1c(=O)n2C[C@H](O)CO | 88.1% (inactive)
Cc1n[nH]c(C)c1N=Nc1cccc2c1C(=O)c1ccccc1C2=O | 89.1% (inactive)
COc1ccc2c(c1)C(=O)/C(=C/c1ncc([N+](=O)[O-])n1C)O2 | -0.383% (active)
O=C1/C(=C/c2ccc([N+](=O)[O-])s2)Oc2cc(Cl)ccc21 | 24% (inactive)
CC1=NN(C(=O)c2nn(-c3ccc(Cl)cc3)cc2O)C(=O)C1 | 31.6% (inactive)
